Screens: PubChem, several laboratories
EP2 antag – human EP2 receptor antagonists, primary screen, TR-FRET cAMP, C6 glioma cells | C6 glioma cells expressing human EP2; cells stimulated with saturating PGE2 | inhibition, % at 25 µM | Prostaglandin E2 receptor EP2 subtype (Homo sapiens), P43116 | 260,000 compounds, 0.52% hits;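 active = percent inhibition above 40 after rounding to a whole number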;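 note: rat C6 glioma host cells with rolipram phosphodiesterase inhibitor present; the protocol text gives 20 µM as final concentration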
Pf gametocyte – late stage P. falciparum gametocyte viability inhibitors, primary screen, ATP luminescence, HTS; P. falciparum stage V gametocytes, 24 h; inhibition, % at 10.9 µM; 150,000 compounds, 0.065% hits; AID 743093, 2013;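 active = inhibition above the mean plus 3 SD of compounds within the control limits, set per campaign, cut at about 38% in these data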;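 note: 0% = DMSO wells and 100% = medium only without gametocytes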
EP2 modulator – EP2 receptor modulators, cAMP readout, primary screen, cell-based, HTRF cAMP, PGE2 stimulation; EP2-expressing cells, cAMP HTRF FRET, PGE2 co-stimulation; AID 940, 2007; Prostaglandin E2 receptor EP2 subtype (Homo sapiens), P43116; 260,000 compounds, 0.83% hits; induction, % at 25 µM;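 active = compounds whose cAMP rise, as percent of the full-agonist control response, exceeds 60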;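 note: rat C6 glioma line stably carrying human EP2 under a CMV promoter; the protocol text gives 20 µM as final concentration; 100% = response of wells given 1 µM PGE2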
S1P4 ag – S1P4 receptor agonists, primary screen, cell-based; Sphingosine 1-phosphate receptor 4 (Homo sapiens), O95977; 220,000 compounds, 0.35% hits; activation, % at 4.98 µM; S1P4-expressing cell line, agonist reporter assay; in the data active = activation above about 11%;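 note: 0% = DMSO vehicle and 100% = reference agonist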
Target sequence (O95977 whole entry, looked up): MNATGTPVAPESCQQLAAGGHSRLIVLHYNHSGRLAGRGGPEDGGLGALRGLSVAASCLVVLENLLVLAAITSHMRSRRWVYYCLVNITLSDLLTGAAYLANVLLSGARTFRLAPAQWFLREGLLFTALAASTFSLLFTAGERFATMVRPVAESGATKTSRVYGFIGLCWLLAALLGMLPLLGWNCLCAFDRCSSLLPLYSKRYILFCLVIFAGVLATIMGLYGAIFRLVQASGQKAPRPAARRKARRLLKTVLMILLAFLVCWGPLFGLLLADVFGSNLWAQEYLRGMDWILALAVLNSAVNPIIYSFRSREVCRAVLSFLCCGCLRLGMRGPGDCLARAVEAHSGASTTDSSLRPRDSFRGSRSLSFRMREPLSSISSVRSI
S1P4 antagonist – S1P4 receptor antagonists, primary screen, cell-based; S1P4-expressing cells, antagonist mode, reporter read-out; 220,000 compounds, 0.26% hits; inhibition, % at 4.98 µM; Sphingosine 1-phosphate receptor 4 (Homo sapiens), O95977; in the data active = inhibition above about 29%;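 note: 0% = wells stimulated with agonist and 100% = vehicle wells without agonist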
S1P3 antagonist – S1P3 receptor antagonists, primary screen, cell-based; Sphingosine 1-phosphate receptor 3 (Homo sapiens), Q99500; inhibition, % at 4.98 µM; CHO S1P3 NFAT-BLA reporter, FRET fluorescence, antagonist mode; 170,000 compounds, 0.27% hits;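 active = inhibition above the plate cutoff, the mean inhibition of test wells on that plate plus 3 SD, cut at about 28% in these data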;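 note: cells challenged with S1P at its EC80 of 0.8 µM; blue over green emission ratio from cleaved BLA substrate after 4 h stimulation; 0% = S1P-stimulated wells and 100% = unstimulated DMSO-only wells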
EP2 confirm – cAMP induction in EP2, EP4, beta2-AR and parental cells, confirmation, counter-screen for EP2 modulator project, cell-based, five parallel assays, C6 glioma, HEK293 | shares compounds with EP2 modulator | cAMP HTRF induction; plus low (about EC15) PGE2 agonist | calls only at 20 µM (by protocol) | 1,300 compounds, 47% hits;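 active = cAMP induction above 50% in the main assay while under 30% in all four parallel counter assays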;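 note: rat C6 glioma cells stably expressing human EP2 receptor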
* hit, by the source's call; ! = not confirmed by another sample. Most compounds without a hit are left out; they make up all but 1.9% or so of the library.

`CCOC(=O)c1oc2ccccc2c1NC(=O)c1ccccc1OC` gave EP2 antag 10.5, EP2 modulator 78.9*, S1P4 ag 0.1, S1P4 antagonist -3.8, S1P3 antagonist 12.6 and EP2 confirm active.
For CCOP(=O)(OCC)c1nc(-c2ccc(F)cc2)oc1NCc1ccccc1 the results were EP2 antag 0.8, Pf gametocyte 17.8, EP2 modulator 72.4*, S1P4 ag 1.7, S1P4 antagonist 5.4, S1P3 antagonist 5.8 and EP2 confirm active.
Screening CCCn1c(C)nc2c(c1=O)c1nc3ccccc3nc1n2CCC1=CCCCC1 returned EP2 antag 7.1, Pf gametocyte -18.8, EP2 modulator 72.0*, S1P4 ag 1.4, S1P4 antagonist -6.6, S1P3 antagonist -5.2 and EP2 confirm inactive.
Screening Cc1cc2ccc(C)c(C)c2nc1SCC(=O)c1cccs1 returned EP2 antag 7.8, Pf gametocyte 1.5, EP2 modulator 14.4, S1P4 ag -0.6 and S1P4 antagonist -9.4.
For COc1ccc2c(c1)OC1(CCN(CC(O)c3ccc(Cl)cc3)CC1)CC2O (stereo not drawn) the results were EP2 antag 11.0 and EP2 modulator -50.4.
For COc1ccc(-c2noc(-c3ccccc3-c3ccccc3)n2)cc1OC the results were Pf gametocyte 0.9, EP2 modulator 77.2*, S1P4 ag -0.3, S1P4 antagonist -15.2, S1P3 antagonist -17.8 and EP2 confirm active.
Screening Cc1ccc(C2CC2c2n[nH]c(=S)n2-c2ccc(C)cc2)cc1 (stereo not drawn) returned EP2 antag 2.5, EP2 modulator 58.0, S1P4 ag 0.9, S1P4 antagonist -0.2 and EP2 confirm inactive.
`COc1ccc(-c2cc(C(F)(F)F)nc(NCc3ccco3)n2)cc1OC` gave EP2 antag 5.1, EP2 modulator 66.7*, S1P4 ag 0.4, S1P4 antagonist -10.8 and EP2 confirm active.
Screening Cc1ccccc1OCC(O)Cn1c(NN)nc2c1c(=O)n(C)c(=O)n2C (stereo not drawn) returned EP2 antag 5.1 and EP2 modulator -22.7.
`Cc1cc2ccc(C)c(C)c2nc1SCC#N` gave EP2 antag 9.3, EP2 modulator 66.1*, S1P4 ag -0.3, S1P4 antagonist -0.2, S1P3 antagonist -18.4 and EP2 confirm active.
CCN(CC)c1ccc(/C=C2\C(=O)c3ccc(C(=O)O)cc3C2=O)cc1 was read as EP2 antag 10.6, EP2 modulator 73.6*, S1P4 ag 1.9, S1P4 antagonist -0.2, S1P3 antagonist -8.9 and EP2 confirm active.
O=C(NCc1ccccc1)C(c1cccnc1)N(Cc1ccco1)C(=O)c1ccccn1 (stereo not drawn) was read as EP2 antag 10.1, EP2 modulator -1.8, S1P4 ag 0.4, S1P4 antagonist -6.4 and S1P3 antagonist -10.2.
Screening CC(C)C(C(=O)NCc1ccco1)N(C(=O)CNS(=O)(=O)c1ccccc1)c1ccccc1 (stereo not drawn) returned EP2 antag 6.2, Pf gametocyte 10.8, EP2 modulator 10.2, S1P4 ag -2.0, S1P4 antagonist 4.1 and S1P3 antagonist -0.1.
O=P(c1ccccc1)(c1ccccc1)c1nc(-c2ccccc2)oc1NCc1ccccc1 was read as EP2 antag 9.0, Pf gametocyte -0.3, EP2 modulator 94.3*, S1P4 ag -0.7, S1P4 antagonist 7.4, S1P3 antagonist -5.9 and EP2 confirm active.
`CCOc1ccccc1Cn1c(=O)oc2ccc(C)cc21` gave EP2 antag 7.8, Pf gametocyte -19.9, EP2 modulator 76.7*, S1P4 ag 1.9, S1P4 antagonist -7.5, S1P3 antagonist -2.9 and EP2 confirm active.
`COc1ccc(NC(=O)C2CC(=O)NC(Nc3cccc(C)c3)=N2)cc1` (stereo not drawn) gave EP2 antag 9.8, Pf gametocyte -7.8, EP2 modulator -3.2, S1P4 ag -2.1, S1P4 antagonist 1.7 and S1P3 antagonist -5.0.
Screening Cc1cc(Br)c2nc3c(c(C(=O)O)c2c1)CCCCC3 returned EP2 antag 19.3, EP2 modulator 76.9*, S1P4 ag 3.2, S1P4 antagonist -21.6, S1P3 antagonist -9.9 and EP2 confirm inactive.
Cc1sc(NC(=O)CN(CCc2ccccc2)C(=O)C2CCC2)c(C(N)=O)c1C was read as EP2 antag 1.7 and EP2 modulator -7.9.
C=CCn1c(=S)[nH]c2ccccc2c1=O was read as EP2 antag 14.4, Pf gametocyte -7.5, EP2 modulator 4.6, S1P4 ag 1.3 and S1P4 antagonist 9.9.
CCc1oc2ccccc2c1C(=O)c1cc(Br)c(O)c(Br)c1 was read as EP2 antag 10.3, EP2 modulator 67.9*!, S1P4 ag 2.2, S1P4 antagonist -14.0, S1P3 antagonist 2.9 and EP2 confirm inactive.
`CCN1CCN(CCNC(=O)c2ccc(/C=C3/Sc4ccccc4N(Cc4cccc(Cl)c4)C3=O)cc2)CC1` gave EP2 antag 1.3, Pf gametocyte 10.8, EP2 modulator -22.0, S1P4 ag 1.6, S1P4 antagonist 1.8 and S1P3 antagonist -20.3.
O=C(O)c1cc2n(n1)C(C(F)(F)F)CC(c1ccccc1)N2 (stereo not drawn) was read as EP2 antag 7.0, EP2 modulator -12.3, S1P4 ag 0.3 and S1P4 antagonist 10.2.
Screening Oc1ccc2ccccc2c1Cc1c(O)ccc2ccccc12 returned EP2 antag 12.0, EP2 modulator 69.6* and EP2 confirm inactive.
Cc1cccc(C)c1OC(=O)C(c1ccccc1)c1ccccc1 was read as EP2 antag 19.4, Pf gametocyte -6.3, EP2 modulator 66.4*, S1P4 ag 0.9, S1P4 antagonist -13.5, S1P3 antagonist -17.9 and EP2 confirm inactive.
`O=S(=O)(c1cccc(C(F)(F)F)c1)N1c2ccccc2-n2cccc2[C@H]1c1cccnc1` gave EP2 antag 37.0, EP2 modulator 52.2 and EP2 confirm active.
`Cc1ccc(-c2nnn(CC(=O)NCC3OCCc4ccccc43)n2)cc1` (stereo not drawn) gave EP2 antag 6.6 and EP2 modulator -35.5.
Cc1ccc(C)c2[nH]c(=O)c(CN(CCCO)C(=S)NCc3ccccc3)cc12 was read as EP2 antag 11.7 and EP2 modulator -44.1.
